How the values were obtained:
Test in all cases: PBM binding z-score (relative to random genomic background probes); higher = stronger binding; sequences stand for … in GC…GCGATTGACAGCGTAGAATGAAGG
[1] = test system: FXR:RXRa (NR concentration 270 nM, RXRa partner concentration 90 nM)
In short: (§1)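 Binding z-scores were set against random background probes. The data came from custom Agilent 4×180K protein-binding microarrays carrying double-stranded probes with 34-nt variable regions, incubated 1 h with ligand-free nuclear receptor dimers. Partner-specific antibodies detected binding, and scanned fluorescence was regression-normalized.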

[2] = test system: LXRa:RXRa (NR concentration 270 nM, RXRa partner concentration 90 nM)
In short: as §1

[3] = test system: LXRa homodimer (NR concentration 270 nM)
In short: as §1

[4] = test system: LXRb:RXRa (NR concentration 270 nM, RXRa partner concentration 90 nM)
In short: as §1

[5] = test system: LXRb homodimer (NR concentration 270 nM)
In short: as §1

[6] = test system: PPARa:RXRa (NR concentration 270 nM, RXRa partner concentration 90 nM)
In short: as §1

[7] = test system: PPARg:RXRa (NR concentration 180 nM, RXRa partner concentration 90 nM)
In short: as §1

[8] = test system: PPARg:RXRa 270nM:90nM, anti-RXR (NR concentration 270 nM, RXRa partner concentration 90 nM)
In short: as §1

[9] = test system: PPARg:RXRa 30nM:10nM, anti-RXR (NR concentration 30 nM, RXRa partner concentration 10 nM)
In short: as §1

[10] = test system: PPARg:RXRa 90nM:30nM, anti-RXR (NR concentration 90 nM, RXRa partner concentration 30 nM)
In short: as §1

[11] = test system: PPARg:RXRa DBDmut IVT, anti-RXR (DBD mutation: RXRa K156A/R161A, NR concentration 270 nM, RXRa partner concentration 90 nM)
In short: as §1

[12] = test system: PPARg:RXRa IVT, anti-PPARg (NR concentration 270 nM, RXRa partner concentration 90 nM)
In short: as §1

[13] = test system: PPARg DBDmut:RXRa IVT, anti-PPARg (DBD mutation: PPARg1 K132A/R137A, NR concentration 270 nM, RXRa partner concentration 90 nM)
In short: as §1

[14] = test system: PPARg DBDmut IVT, anti-PPARg (DBD mutation: PPARg1 K132A/R137A, NR concentration 270 nM)
In short: as §1

[15] = test system: PPARg homodimer (NR concentration 180 nM)
In short: as §1

[16] = test system: PXR:RXRa (NR concentration 270 nM, RXRa partner concentration 90 nM)
In short: as §1

[17] = test system: PXR homodimer (NR concentration 270 nM)
In short: as §1

[18] = test system: RARa:RXR (NR concentration 270 nM, RXRa partner concentration 90 nM)
In short: as §1

[19] = test system: RARa homodimer (NR concentration 270 nM)
In short: as §1

[20] = test system: RARb:RXRa (NR concentration 270 nM, RXRa partner concentration 90 nM)
In short: as §1

What does the source list for CATACAGGGTCAGATAGGCCAGAGTAGGGACGGC?
PBM binding z-score [1]: 4.34; PBM binding z-score [2]: 3.14; PBM binding z-score [3]: 0.146; PBM binding z-score [4]: 2.31; PBM binding z-score [5]: 0.65; PBM binding z-score [6]: 4.26; PBM binding z-score [7]: 3.15; PBM binding z-score [8]: 2.6; PBM binding z-score [9]: 0.58; PBM binding z-score [10]: 1.71; PBM binding z-score [11]: 0.492; PBM binding z-score [12]: 2.13; PBM binding z-score [13]: 1.29; PBM binding z-score [14]: 1.07; PBM binding z-score [15]: 2.72; PBM binding z-score [16]: 2.05; PBM binding z-score [17]: 0.241; PBM binding z-score [18]: 2.94; PBM binding z-score [19]: 0.209; PBM binding z-score [20]: 3.55

TCATATAGGTAAAATGTGAAAGTCGGTGTGGTAA was tested. Which PBM binding z-score [1] did it give?
Its PBM binding z-score is 0.975.

And the PBM binding z-score [2]?
Its PBM binding z-score is 0.902.

What about the PBM binding z-score [3] of the same sequence?
Its PBM binding z-score is 0.119.

And the PBM binding z-score [4]?
Its PBM binding z-score is 0.595.

And the PBM binding z-score [5]?
Its PBM binding z-score is 0.134.

And the PBM binding z-score [6]?
Its PBM binding z-score is 2.27.

And the PBM binding z-score [7]?
The PBM binding z-score was 3.1.

What about the PBM binding z-score [8] of the same sequence?
The PBM binding z-score was 4.54.

What about the PBM binding z-score [9] of the same sequence?
The PBM binding z-score was 4.42.

And the PBM binding z-score [10]?
The PBM binding z-score was 4.95.

What about the PBM binding z-score [11] of the same sequence?
The PBM binding z-score was 4.79.

And the PBM binding z-score [12]?
Its PBM binding z-score is 2.51.

What about the PBM binding z-score [13] of the same sequence?
Its PBM binding z-score is 0.236.

And the PBM binding z-score [14]?
Its PBM binding z-score is 0.643.

And the PBM binding z-score [15]?
Its PBM binding z-score is 0.891.

And the PBM binding z-score [16]?
The PBM binding z-score was 0.357.

What about the PBM binding z-score [17] of the same sequence?
Its PBM binding z-score is 0.248.

What about the PBM binding z-score [18] of the same sequence?
The PBM binding z-score was 0.634.

What about the PBM binding z-score [19] of the same sequence?
The PBM binding z-score was 0.307.

And the PBM binding z-score [20]?
The PBM binding z-score was 0.176.

For GCTGCTAGGTCAGGTTGGTCAGCGAACGGGTACG, which PBM binding z-score [1] is on record?
The PBM binding z-score was 1.22.

And the PBM binding z-score [2]?
The PBM binding z-score was 0.707.

And the PBM binding z-score [3]?
Its PBM binding z-score is -0.269.

What about the PBM binding z-score [4] of the same sequence?
The PBM binding z-score was 0.492.

What about the PBM binding z-score [5] of the same sequence?
The PBM binding z-score was -0.499.

And the PBM binding z-score [6]?
Its PBM binding z-score is 1.3.

And the PBM binding z-score [7]?
Its PBM binding z-score is 0.347.

What about the PBM binding z-score [8] of the same sequence?
The PBM binding z-score was 0.793.

And the PBM binding z-score [9]?
The PBM binding z-score was -0.213.

And the PBM binding z-score [10]?
The PBM binding z-score was 0.414.

And the PBM binding z-score [11]?
Its PBM binding z-score is 2.7.

And the PBM binding z-score [12]?
Its PBM binding z-score is 2.09.

What about the PBM binding z-score [13] of the same sequence?
The PBM binding z-score was 0.222.

What about the PBM binding z-score [14] of the same sequence?
Its PBM binding z-score is -1.25.

What about the PBM binding z-score [15] of the same sequence?
The PBM binding z-score was 0.933.

And the PBM binding z-score [16]?
The PBM binding z-score was 0.281.

What about the PBM binding z-score [17] of the same sequence?
Its PBM binding z-score is -0.36.

And the PBM binding z-score [18]?
The PBM binding z-score was 0.76.

What about the PBM binding z-score [19] of the same sequence?
The PBM binding z-score was -0.581.

What about the PBM binding z-score [20] of the same sequence?
Its PBM binding z-score is 3.31.

How did the PBM binding z-score [1] turn out when TCATATAGGAAAATGCTAGGTGAAAGTCCGATCT was run?
The PBM binding z-score was 1.09.

What about the PBM binding z-score [2] of the same sequence?
The PBM binding z-score was 0.845.

What about the PBM binding z-score [3] of the same sequence?
Its PBM binding z-score is 0.237.

What about the PBM binding z-score [4] of the same sequence?
Its PBM binding z-score is 0.489.

And the PBM binding z-score [5]?
The PBM binding z-score was -0.0669.

What about the PBM binding z-score [6] of the same sequence?
Its PBM binding z-score is 0.728.

What about the PBM binding z-score [7] of the same sequence?
The PBM binding z-score was 0.487.

What about the PBM binding z-score [8] of the same sequence?
The PBM binding z-score was 2.3.

And the PBM binding z-score [9]?
Its PBM binding z-score is 4.01.

What about the PBM binding z-score [10] of the same sequence?
The PBM binding z-score was 3.28.

What about the PBM binding z-score [11] of the same sequence?
Its PBM binding z-score is 2.71.

What about the PBM binding z-score [12] of the same sequence?
Its PBM binding z-score is 0.68.

And the PBM binding z-score [13]?
Its PBM binding z-score is 0.369.

What about the PBM binding z-score [14] of the same sequence?
The PBM binding z-score was 0.466.

What about the PBM binding z-score [15] of the same sequence?
The PBM binding z-score was 0.42.

What about the PBM binding z-score [16] of the same sequence?
Its PBM binding z-score is 0.59.

What about the PBM binding z-score [17] of the same sequence?
The PBM binding z-score was 0.397.

And the PBM binding z-score [18]?
The PBM binding z-score was 0.636.

What about the PBM binding z-score [19] of the same sequence?
The PBM binding z-score was 1.22.

What about the PBM binding z-score [20] of the same sequence?
The PBM binding z-score was 0.176.

How did the PBM binding z-score [1] turn out when TCTCTGAGGACACGAAAGGTCAGAGCTCGACATC was run?
The PBM binding z-score was 3.12.

And the PBM binding z-score [2]?
The PBM binding z-score was 3.53.

What about the PBM binding z-score [3] of the same sequence?
Its PBM binding z-score is 3.1.

What about the PBM binding z-score [4] of the same sequence?
Its PBM binding z-score is 2.98.

And the PBM binding z-score [5]?
The PBM binding z-score was 0.245.

And the PBM binding z-score [6]?
The PBM binding z-score was 3.53.

And the PBM binding z-score [7]?
Its PBM binding z-score is 1.56.

And the PBM binding z-score [8]?
The PBM binding z-score was 2.9.

And the PBM binding z-score [9]?
The PBM binding z-score was 2.68.

What about the PBM binding z-score [10] of the same sequence?
Its PBM binding z-score is 2.75.

What about the PBM binding z-score [11] of the same sequence?
The PBM binding z-score was 1.67.

And the PBM binding z-score [12]?
The PBM binding z-score was 2.12.

And the PBM binding z-score [13]?
Its PBM binding z-score is 0.453.

What about the PBM binding z-score [14] of the same sequence?
The PBM binding z-score was 1.37.

And the PBM binding z-score [15]?
Its PBM binding z-score is 2.33.

And the PBM binding z-score [16]?
Its PBM binding z-score is 4.09.

And the PBM binding z-score [17]?
The PBM binding z-score was 0.562.

And the PBM binding z-score [18]?
Its PBM binding z-score is 4.33.

And the PBM binding z-score [19]?
The PBM binding z-score was 0.907.

And the PBM binding z-score [20]?
The PBM binding z-score was 4.2.

With ACTAGTTGGTCATCTGAGGTCACACACAATTCGG as the sequence, how does the PBM binding z-score [1] read?
Its PBM binding z-score is 3.47.

What about the PBM binding z-score [2] of the same sequence?
Its PBM binding z-score is 5.26.

And the PBM binding z-score [3]?
The PBM binding z-score was 5.1.

What about the PBM binding z-score [4] of the same sequence?
The PBM binding z-score was 4.09.

What about the PBM binding z-score [5] of the same sequence?
The PBM binding z-score was 1.65.

And the PBM binding z-score [6]?
The PBM binding z-score was 3.98.

And the PBM binding z-score [7]?
Its PBM binding z-score is 2.52.

What about the PBM binding z-score [8] of the same sequence?
The PBM binding z-score was 2.62.

What about the PBM binding z-score [9] of the same sequence?
The PBM binding z-score was 1.13.

And the PBM binding z-score [10]?
Its PBM binding z-score is 2.05.

And the PBM binding z-score [11]?
The PBM binding z-score was 2.52.

What about the PBM binding z-score [12] of the same sequence?
The PBM binding z-score was 3.08.

And the PBM binding z-score [13]?
The PBM binding z-score was 1.2.

What about the PBM binding z-score [14] of the same sequence?
Its PBM binding z-score is 0.851.

And the PBM binding z-score [15]?
Its PBM binding z-score is 3.6.

And the PBM binding z-score [16]?
The PBM binding z-score was 5.61.

And the PBM binding z-score [17]?
Its PBM binding z-score is 2.26.

What about the PBM binding z-score [18] of the same sequence?
The PBM binding z-score was 4.86.

And the PBM binding z-score [19]?
The PBM binding z-score was 1.05.

And the PBM binding z-score [20]?
The PBM binding z-score was 3.69.
